According to PubChem BioAssay AID1159580 (chemical genetic matrix, 2015):
About 2,000 (36%) of roughly 5,500 compounds were called active. Not shown: some 18% with an inconclusive outcome. This is one part of the list. A number with no mark means an inactive call. Rule as the data show it: active = normalized growth mostly below about 0.91 (no sharp cut-off); inconclusive = no clear call, values can overlap the other calls; inactive = mostly above about 0.92.

Experiment: chemical genetic growth profiling, strain panel (AID 1159580);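 also: tested at 20 µM; growth read once vehicle control cultures reached saturation at 30 °C; 1 = growth at the plate median or of vehicle wells; lower values mean less growth of the strain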
Conditions: growth OD
[1] = S. cerevisiae deletion strains, locus YGR078C, strain PAC10, active compounds read low
[2] = S. cerevisiae deletion strains, locus YMR307W, strain GAS1, active compounds read low
[3] = S. cerevisiae deletion strains, locus YNL153C, strain GIM3, active compounds read low
[4] = S. cerevisiae deletion strains, locus YNL322C, strain KRE1, active compounds read low
[5] = S. cerevisiae deletion strains, locus YPL055C, strain LGE1, active compounds read low
[6] = S. cerevisiae deletion strains, locus YPL241C, strain CIN2, active compounds read low
[7] = S. cerevisiae deletion strains, locus YAL013W, strain DEP1, active compounds read low
[8] = S. cerevisiae deletion strains, locus YBR229C, strain ROT2, active compounds read low
[9] = S. cerevisiae deletion strains, locus YCL061C, strain MRC1, active compounds read low
[10] = S. cerevisiae deletion strains, locus YDL101C, strain DUN1, active compounds read low
[11] = S. cerevisiae deletion strains, locus YDR150W, strain NUM1, active compounds read low
[12] = S. cerevisiae deletion strains, locus YEL061C, strain CIN8, active compounds read low
[13] = S. cerevisiae deletion strains, locus YHR030C, strain SLT2, active compounds read low
[14] = S. cerevisiae deletion strains, locus YHR087W, strain rtc3, active compounds read low
[15] = S. cerevisiae deletion strains, locus YJR043C, strain POL32, active compounds read low
[16] = S. cerevisiae deletion strains, locus YJR075W, strain HOC1, active compounds read low
[17] = S. cerevisiae deletion strains, locus YKL190W, strain CNB1, active compounds read low
[18] = S. cerevisiae deletion strains, locus YLR039C, strain RIC1, active compounds read low
[19] = S. cerevisiae deletion strains, locus YLR058C, strain SHM2 (second series), active compounds read low
[20] = S. cerevisiae deletion strains, locus YLR085C, strain ARP6, active compounds read low
[21] = S. cerevisiae deletion strains, locus YLR262C, strain YPT6, active compounds read low
[22] = S. cerevisiae deletion strains, locus YML094W, strain GIM5, active compounds read low
[23] = S. cerevisiae deletion strains, locus YMR219W, strain ESC1, active compounds read low
[24] = S. cerevisiae deletion strains, locus YMR263W, strain SAP30, active compounds read low
[25] = S. cerevisiae deletion strains, locus YNL298W, strain CLA4 (second series), active compounds read low
[26] = S. cerevisiae deletion strains, locus YNR030W, strain Alg12, active compounds read low
[27] = S. cerevisiae deletion strains, locus YPR135W, strain CTF4, active compounds read low

SMILES: OCc1cnc[nH]1
- normalized growth (S. cerevisiae deletion strains, locus YAL040C, strain CLN3, active compounds read low): 0.98
- normalized growth (S. cerevisiae deletion strains, locus YCL061C, strain MRC1 (second series), active compounds read low): 1
- normalized growth (S. cerevisiae deletion strains, locus YDR363W, strain ESC2, active compounds read low): 1.01
- normalized growth (S. cerevisiae deletion strains, locus YER002W, strain NOP16, active compounds read low): 1.03
- normalized growth [1]: 1.01
- normalized growth (S. cerevisiae deletion strains, locus YGR229C, strain SMI1, active compounds read low): 0.987
- normalized growth [2]: 1
- normalized growth [3]: 1.05
- normalized growth (S. cerevisiae deletion strains, locus YNL175C, strain NOP13, active compounds read low): 1.02
- normalized growth (S. cerevisiae deletion strains, locus YNL197C, strain WHI3, active compounds read low): 1.01
- normalized growth (S. cerevisiae deletion strains, locus YNL224C, strain SQS1, active compounds read low): 1.01
- normalized growth [4]: 1
- normalized growth (S. cerevisiae deletion strains, locus YOR083W, strain WHI5 (second series), active compounds read low): 0.989
- normalized growth [5]: 1.01
- normalized growth [6]: 1.01

SMILES: N#Cc1ncc(C(F)(F)F)cc1Oc1ccc(Cl)cc1
- normalized growth [7]: 0.921 (active)
- normalized growth [8]: 0.789 (active)
- normalized growth [9]: 0.898 (active)
- normalized growth [10]: 0.868 (active)
- normalized growth [11]: 0.799 (active)
- normalized growth [12]: 0.903 (active)
- normalized growth [1]: 0.708 (active)
- normalized growth [13]: 0.843
- normalized growth [14]: 0.745 (active)
- normalized growth [15]: 0.911 (active)
- normalized growth [16]: 0.594 (active)
- normalized growth [17]: 0.842 (active)
- normalized growth [18]: 0.694 (active)
- normalized growth [19]: 0.829 (active)
- normalized growth [20]: 0.595 (active)
- normalized growth [21]: 0.658 (active)
- normalized growth [22]: 0.907
- normalized growth [23]: 0.814 (active)
- normalized growth [24]: 0.913
- normalized growth [2]: 1.01
- normalized growth [3]: 0.892 (active)
- normalized growth [25]: 0.709 (active)
- normalized growth [4]: 0.849 (active)
- normalized growth [26]: 0.737 (active)
- normalized growth [5]: 0.751 (active)
- normalized growth [6]: 0.844 (active)
- normalized growth [27]: 0.889
- normalized growth (S. cerevisiae strains, strain wild type, active compounds read low): 0.851 (active)

SMILES: N#Cc1c(F)cccc1Oc1ccc(F)cc1
- normalized growth [7]: 0.999
- normalized growth [8]: 0.957
- normalized growth [9]: 1.01
- normalized growth [10]: 0.98
- normalized growth (S. cerevisiae deletion strains, locus YDL134C, strain PPH21, active compounds read low): 0.986
- normalized growth [11]: 0.941
- normalized growth [12]: 0.966
- normalized growth [1]: 0.971
- normalized growth [13]: 0.848
- normalized growth [14]: 0.948
- normalized growth [15]: 0.999
- normalized growth [16]: 0.946
- normalized growth [17]: 0.972
- normalized growth [18]: 0.851
- normalized growth [19]: 0.979
- normalized growth [20]: 0.941
- normalized growth [21]: 0.907
- normalized growth [22]: 0.97
- normalized growth [23]: 0.971
- normalized growth [24]: 0.998
- normalized growth [2]: 0.891
- normalized growth [3]: 0.991
- normalized growth [25]: 0.928
- normalized growth [4]: 0.962
- normalized growth [26]: 0.986
- normalized growth [5]: 0.956
- normalized growth [6]: 0.978
- normalized growth [27]: 0.905
